Bioassay records (PubChem)
Sfp inh: blocks B. subtilis Sfp PPTase activity; Potency, µM, for the others: largest response in the series, negative = inhibition, most hits filed as inhibitors; AID 1490; Biochemical Sfp PPTase activity, qHTS; Q9F4F7; actives 3.5% (n = 310,000);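 also: the enzyme is Sfp with the accession as filed and its product quenches rhodamine fluorescence; 0% = enzyme reaction without inhibitor and -100% = no enzyme wells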
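Fluorescence-quenching assay with 15 nM Sfp, 5 uM rhodamine-CoA and 12.5 uM BHQ-2-labelled ybbR peptide in pH 7.6 Hepes/MgCl2 buffer. Enzyme was pre-incubated with compound for 15 min at room temperature. Rate was taken from the 30-min fluorescence change (525/598 nm).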
JMJD2A Tudor: inhibitors of human JMJD2A Tudor domain | AlphaScreen JMJD2A-Tudor / H3K4me3 peptide binding | O75164 | Potency, µM (series often up to 114 µM), for inactives: at the highest dose activity change, negative = inhibition, hits mostly inhibitors | actives 4.4% (n = 390,000) | AID 504339; also: % is scaled to controls: 0 for no effect and ±100 for the full control effect; nearly all actives have a fitted effect of over 50% in size
L3MBTL1 block: L3MBTL1 (human) inhibition; Potency, µM (highest dose often 57.1 µM), without a hit: at the top dose activity, negative = inhibition, most hits filed as inhibitors; AlphaScreen L3MBTL1–H3K9me1 peptide binding; actives 0.66% (n = 230,000); Q9Y468; also: % is scaled to controls: 0 for no effect and ±100 for the full control effect; nearly all actives have a fitted effect of over 60% in size
Target sequence (Q9Y468 whole entry, looked up): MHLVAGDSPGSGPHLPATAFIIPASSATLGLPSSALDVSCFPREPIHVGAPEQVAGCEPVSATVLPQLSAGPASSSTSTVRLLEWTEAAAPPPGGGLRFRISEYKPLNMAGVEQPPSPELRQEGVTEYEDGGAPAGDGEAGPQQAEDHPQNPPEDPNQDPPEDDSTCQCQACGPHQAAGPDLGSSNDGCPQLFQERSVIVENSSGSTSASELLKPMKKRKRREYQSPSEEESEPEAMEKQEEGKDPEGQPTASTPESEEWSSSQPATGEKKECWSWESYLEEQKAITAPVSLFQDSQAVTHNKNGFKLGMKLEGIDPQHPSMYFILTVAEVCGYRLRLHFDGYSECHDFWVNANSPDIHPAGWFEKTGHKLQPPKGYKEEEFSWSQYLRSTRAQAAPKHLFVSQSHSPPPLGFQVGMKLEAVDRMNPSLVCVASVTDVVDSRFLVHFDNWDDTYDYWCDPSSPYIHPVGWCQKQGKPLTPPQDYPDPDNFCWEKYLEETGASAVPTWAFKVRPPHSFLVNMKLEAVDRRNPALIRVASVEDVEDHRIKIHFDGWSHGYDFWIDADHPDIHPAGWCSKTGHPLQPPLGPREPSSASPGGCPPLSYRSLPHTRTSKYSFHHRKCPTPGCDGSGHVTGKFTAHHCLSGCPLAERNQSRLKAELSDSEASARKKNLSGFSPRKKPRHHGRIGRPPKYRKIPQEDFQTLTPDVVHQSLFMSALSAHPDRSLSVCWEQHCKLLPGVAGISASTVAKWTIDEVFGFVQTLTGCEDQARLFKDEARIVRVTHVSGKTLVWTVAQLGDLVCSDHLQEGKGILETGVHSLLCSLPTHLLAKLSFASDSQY
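AlphaScreen assay: L3MBTL1 (50 nM final) was preincubated 30 min at room temperature with biotinylated H3(1-15)K9me1 peptide (75 nM final), then 30 min with library compounds; streptavidin donor and nickel chelate acceptor beads (10 ug/mL final) added, 30 min dark.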
HP1b binding inh: HP1-beta chromodomain-methylated histone interaction inhibition | actives 0.56% (n = 390,000) | AlphaScreen HP1-beta / biotin-H3K9me3 peptide binding | Potency, µM (series often up to 114 µM), inactives show at the highest dose activity change, negative = inhibition, actives largely listed as inhibitors; also: nearly all actives have a fitted effect of over 70% in size
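Compound inhibition of the preformed complex between 50 nM HP1-beta and 50 nM biotinylated H3K9me3 peptide was read by AlphaScreen. Buffer was PBS pH 7.4 with 0.01% Tween-20. Incubations ran 30 min at room temperature, with 10 ug/mL donor/acceptor beads.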
BAZ2B inh: blocks human BAZ2B; Q9UIF8; AlphaScreen BAZ2B-H3K14Ac peptide displacement; Potency, µM (titrated, usually from 114 µM), for inactives: at the highest dose activity change, negative = inhibition, hits mostly inhibitors; actives 4.4% (n = 360,000); AID 504333; also: % is scaled to controls: 0 for no effect and ±100 for the full control effect; nearly all actives have a fitted effect of over 60% in size
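Inhibition is scored as reduced AlphaScreen emission. The BAZ2B/b-H3(5-23)K14Ac complex (50 nM each) in PBS pH 7.4, 0.01% Tween-20 meets compound (up to 110 uM) for 30 min at RT before bead addition.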
G9a block: G9a (human) methyltransferase inhibition. Q96KQ7. G9a H3K9 monomethylation, AlphaScreen, 2 h. Potency, µM (titrated, usually from 102 µM), for inactives: at the top dose activity, negative = inhibition, actives largely listed as inhibitors. actives 8.8% (n = 350,000). AID 504332; also: % is scaled to controls: 0 for no effect and ±100 for the full control effect; nearly all actives have a fitted effect of over 75% in size
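G9a (20 nM) was preincubated 15 min with compound, then reacted 2 h at room temperature with 500 nM biotin-H3K9 peptide and 20 µM SAM. Monomethyl-H3K9 detected by AlphaScreen using anti-H3K9me1 antibody.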
Numbers without * were called inactive; ? = inconclusive; / = no result shown; ! = not active in a repeat; [ ] = remark or other dose. This is a sample that favours compounds with a hit; in the whole collection about 12% have one here. Calls follow the shape of the dose curve; as a rule, active = well fitted curve in the direction sought with a large enough effect; inconclusive = small, poorly fitted or top-dose-only effect, or another doubt; inactive = no such curve, though single readings can be large; an effect the other way counts as inactive or inconclusive. Potency is read from the fitted curve at half-maximal effect.

SMILES	Sfp inh	JMJD2A Tudor	L3MBTL1 block	HP1b binding inh	BAZ2B inh	G9a block
CCOC(=O)N1CCN(C(=O)C2CCN(C(=O)c3ccccc3C)CC2)CC1	/	7.08µM*	/	7.94µM*	/	/
C/C(=N\NC(=O)c1ccc2c(c1)OCO2)c1ccc2c(c1)OCO2	12.1%	-9.6%	-0.4%	34.2%	-5.7%	0.5%
Cc1ccc2occ(CC(=O)N(Cc3ccc(N(C)C)cc3)C3CCS(=O)(=O)C3)c2c1 (stereo not drawn)	/	?	/	-18.6%	44.7µM*	10µM*
COc1ccc(Br)cc1/C=N/n1c(COc2ccccc2)n[nH]c1=S	1.8%	-9.3%	/	12.0%	0.9%	44.7µM*
COCCCNc1ncnc2onc(-c3ccc(F)cc3)c12	/	3.5%	/	18.1%	3.5%	-0.9%[59 µM]
COC(=O)Nc1ccc(S(=O)(=O)NCc2ccccn2)cc1	1.2%	5.62µM*	13.8%	-5.9%	-11.9%	13.8%
C#CCOCCOCCOCCNc1nc(N2CCN(C(=O)[C@H](CCC(=O)O)n3cc(C(N)Cc4ccc(O)cc4)nn3)CC2)nc(N2CCN(C(=O)[C@H](Cc3ccc(O)cc3)n3cc(C(N)CC(C)C)nn3)CC2)n1 (stereo partly drawn)	-1.2%	/	/	/	35.5µM*	?
c1ccc(-c2nn3c(Cn4cnc5ccccc54)nnc3s2)cc1	10µM*	-31.8%	?	?	-28.3%	1.26µM*
CC(C)(CO)[C@H](O)C(=O)NCCCO	1.0%	/	/	/	/	16.3%[21.5 µM]
CCCOc1ccc(N2C(=O)CC(N3CCN(c4ccccc4OC)CC3)C2=O)cc1 (stereo not drawn)	12.9%	-12.7%	/	44.3%	-22.3%	44.7µM*
Cc1cc(C(=O)NCc2cccc(Br)c2)c2c(C)nn(-c3ccccc3)c2n1	/	-6.1%	/	14.9%	-1.4%[57.1 µM]	-5.1%[59 µM]
Cc1cc2cc3c(cc2nc1SCC(=O)Nc1nc(C)c(C)s1)OCO3	25.1µM*	-10.4%	-1.5%	-4.0%	-1.4%	7.3%[59 µM]
C#CCOCCOCCOCCNc1nc(N2CCN(C(=O)[C@H](CCC(=O)O)n3cc(C(N)Cc4ccc(O)cc4)nn3)CC2)nc(N2CCN(C(=O)[C@H](CCC(=O)O)n3cc(C(N)Cc4ccc(O)cc4)nn3)CC2)n1 (stereo partly drawn)	-7.5%	50.1µM*	-14.6%	31.9%	50.1µM*	?
O=C(O)CCn1c(CO)nc2ccccc21	6.8%	-11.1%	-5.3%	-6.6%	56.2µM*	3.0%
O=C(c1ccc([N+](=O)[O-])cc1[N+](=O)[O-])N1CCc2ccccc21	3.5%	-29.2%	-10.9%	4.5%	?	/
Cc1ccc(C(=O)CC(c2cccs2)S(=O)(=O)c2ccc(C)cc2)cc1 (stereo not drawn)	1.8%	2.1%	3.0%	17.3%	-4.8%	-28.1%[59 µM]
CC(=O)N1CCC2(CC1)C/C(=N\NC(=S)Nc1ccc(C)cc1)c1cc(O)ccc1O2	1.0%	?	/	-22.9%	?	39.8µM*
NC(=O)NN=C1c2cc(S(=O)(=O)N3CCOCC3)ccc2-c2ccc(S(=O)(=O)N3CCOCC3)cc21	/	-22.0%	/	46.0%	/	/
Oc1ccc(-c2nc(-c3ccccc3)c(-c3ccc(Br)cc3)[nH]2)cc1	/	?	/	-11.9%	?	-10.4%[59 µM]
COc1cc(/C=C2\SC(c3ccc(C)cc3)=NC2=O)cc(OC)c1O	11.2µM*	56.2µM*	?	12.6µM*	35.5µM*	?
COc1ccc(CCn2c3c(c(=O)[nH]c2=O)C(NC(=O)c2ccccc2)(C(F)(F)F)C(=O)N3)cc1OC (stereo not drawn)	/	2.7%	/	33.5%	-1.1%	1.7%[59 µM]
O=C(CSc1nc2[nH]ncc2c(=O)[nH]1)Nc1ccc(Cl)c(Cl)c1	/	-5.5%	-1.9%	30.9%	-3.3%	8.6%[59 µM]
CC(Nc1ccc(F)cc1)=[N+](C)CCNS(=O)(=O)c1ccc(Cl)cc1	-24.6%	20µM*	/	?	50.1µM*	22.4µM*
CCOC(=O)C1CCN(C(=S)Nc2ccc(S(N)(=O)=O)cc2)CC1	44.7µM*	?	-8.2%	?	-3.4%	10µM*
CC(C)(C)c1ccc(C(=O)N/C(=C\c2ccco2)C(=O)Nc2ccccc2C(=O)O)cc1	50.1µM*	-35.9%	/	-2.2%	10.0%	?
